Data: publication PMC7862700, “An all-to-all approach to the identification of sequence-specific readers for epigenetic DNA modifications on cytosine”

What was measured:
Assay in all cases: DAPPL (digital affinity profiling via proximity ligation, sequencing); 10 mM Tris-HCl pH 7.5, 50 mM NaCl, 1 mM DTT, 4% glycerol, room temperature, 30 min; GST-TFs on glutathione beads, 16-mer random dsDNA library, 0.1% formaldehyde crosslink after washing; high values mean tight binding
FLI1 = target: T1, FLI1 (Homo sapiens, UniProt Q01543 1-452); settings: protein: recombinant; tags: N-terminal GST; dsDNA, one strand shown
T1 sequence: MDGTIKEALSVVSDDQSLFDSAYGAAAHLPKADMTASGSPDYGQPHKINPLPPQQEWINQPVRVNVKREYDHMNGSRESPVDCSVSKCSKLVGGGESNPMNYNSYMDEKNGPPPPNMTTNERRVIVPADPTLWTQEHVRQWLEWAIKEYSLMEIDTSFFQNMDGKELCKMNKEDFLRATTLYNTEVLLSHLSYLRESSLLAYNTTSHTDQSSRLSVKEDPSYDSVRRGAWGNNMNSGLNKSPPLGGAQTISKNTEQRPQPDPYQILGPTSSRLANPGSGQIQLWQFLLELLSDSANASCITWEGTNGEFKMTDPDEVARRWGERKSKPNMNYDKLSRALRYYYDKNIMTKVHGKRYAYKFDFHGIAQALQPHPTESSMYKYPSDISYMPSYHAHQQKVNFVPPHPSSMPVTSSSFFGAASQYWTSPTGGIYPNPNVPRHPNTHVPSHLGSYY
Summary of the method: (§1)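 Binding signal is given per hexamer as its read frequency for a factor divided by its frequency in the tag-only sample. GST-fused human transcription factors were expressed in yeast, captured on glutathione beads, barcoded with DNA and pooled with that sample, then incubated with 200 nmole of a 16-mer random double-stranded DNA library in Tris/NaCl/DTT/glycerol buffer for 30 min at room temperature. The pools were then washed, crosslinked, proximity-ligated, amplified by PCR and sequenced on an Illumina NextSeq500.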

ELK1 = target: T2, ELK1 (Homo sapiens, UniProt P19419 1-428); settings: protein: recombinant; tags: N-terminal GST; dsDNA, one strand shown
T2 sequence: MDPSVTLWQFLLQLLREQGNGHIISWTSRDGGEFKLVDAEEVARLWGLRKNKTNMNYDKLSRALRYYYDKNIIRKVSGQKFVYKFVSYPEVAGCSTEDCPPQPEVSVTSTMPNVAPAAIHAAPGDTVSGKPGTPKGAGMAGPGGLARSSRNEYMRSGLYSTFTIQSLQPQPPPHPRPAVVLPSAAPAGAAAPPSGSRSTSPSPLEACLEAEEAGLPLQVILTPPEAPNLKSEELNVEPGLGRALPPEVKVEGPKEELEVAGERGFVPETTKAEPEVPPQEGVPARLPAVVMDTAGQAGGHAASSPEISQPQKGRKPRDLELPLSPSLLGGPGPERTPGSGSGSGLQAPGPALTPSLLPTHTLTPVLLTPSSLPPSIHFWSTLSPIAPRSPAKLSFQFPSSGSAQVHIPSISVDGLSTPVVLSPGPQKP
Summary of the method: as §1

GABPA = target: T3, GABPA (Homo sapiens, UniProt Q06546 1-454); settings: protein: recombinant; tags: N-terminal GST; dsDNA, one strand shown
T3 sequence: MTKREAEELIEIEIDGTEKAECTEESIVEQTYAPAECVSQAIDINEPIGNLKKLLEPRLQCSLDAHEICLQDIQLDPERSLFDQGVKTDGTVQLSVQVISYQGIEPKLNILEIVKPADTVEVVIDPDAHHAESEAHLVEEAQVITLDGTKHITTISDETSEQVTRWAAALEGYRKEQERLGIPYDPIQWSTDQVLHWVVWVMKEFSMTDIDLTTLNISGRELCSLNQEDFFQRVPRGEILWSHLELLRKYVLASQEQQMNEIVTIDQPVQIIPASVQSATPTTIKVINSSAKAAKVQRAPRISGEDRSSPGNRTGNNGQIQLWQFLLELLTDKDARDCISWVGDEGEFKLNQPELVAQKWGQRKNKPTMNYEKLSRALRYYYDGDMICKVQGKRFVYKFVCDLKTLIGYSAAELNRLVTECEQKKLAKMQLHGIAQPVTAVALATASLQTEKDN
Summary of the method: as §1

ERG = target: T4, ERG (Homo sapiens, UniProt P11308 1-479); settings: protein: recombinant; tags: N-terminal GST; dsDNA, one strand shown
T4 sequence: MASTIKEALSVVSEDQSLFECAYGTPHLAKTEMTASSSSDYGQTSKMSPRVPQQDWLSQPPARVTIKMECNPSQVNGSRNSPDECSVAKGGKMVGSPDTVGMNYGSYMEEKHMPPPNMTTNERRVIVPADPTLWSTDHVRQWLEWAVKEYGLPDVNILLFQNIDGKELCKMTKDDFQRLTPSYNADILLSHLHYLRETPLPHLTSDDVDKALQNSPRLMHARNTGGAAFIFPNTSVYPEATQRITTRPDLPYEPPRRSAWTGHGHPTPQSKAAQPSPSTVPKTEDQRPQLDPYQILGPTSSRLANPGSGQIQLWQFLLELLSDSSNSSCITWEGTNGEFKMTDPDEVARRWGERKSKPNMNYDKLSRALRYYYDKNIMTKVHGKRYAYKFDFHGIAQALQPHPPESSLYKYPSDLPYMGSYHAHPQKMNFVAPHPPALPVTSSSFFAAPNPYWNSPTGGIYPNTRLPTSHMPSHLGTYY
Summary of the method: as §1

ELF1 = ELF1 (Homo sapiens, UniProt P32519 1-619); settings: protein: recombinant; tags: N-terminal GST; dsDNA, one strand shown
Summary of the method: as §1

EHF = target: T5, EHF (Homo sapiens, UniProt Q9NZC4 1-300); settings: protein: recombinant; tags: N-terminal GST; dsDNA, one strand shown
T5 sequence: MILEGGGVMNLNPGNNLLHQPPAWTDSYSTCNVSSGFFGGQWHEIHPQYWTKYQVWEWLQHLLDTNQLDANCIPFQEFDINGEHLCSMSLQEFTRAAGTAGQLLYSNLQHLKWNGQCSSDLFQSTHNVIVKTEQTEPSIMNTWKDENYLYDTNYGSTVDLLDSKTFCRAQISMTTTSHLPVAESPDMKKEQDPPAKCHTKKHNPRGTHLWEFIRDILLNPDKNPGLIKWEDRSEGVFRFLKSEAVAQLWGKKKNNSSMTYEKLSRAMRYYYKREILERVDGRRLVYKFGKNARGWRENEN
Summary of the method: as §1

SPI1 = SPI1 (Homo sapiens, UniProt P17947 1-270); settings: protein: recombinant; tags: N-terminal GST; dsDNA, one strand shown
Summary of the method: as §1

SPIB = SPIB (Homo sapiens, UniProt Q01892 1-262); settings: protein: recombinant; tags: N-terminal GST; dsDNA, one strand shown
Summary of the method: as §1

ELK3 = target: T6, ELK3 (Homo sapiens, UniProt P41970 1-407); settings: protein: recombinant; tags: N-terminal GST; dsDNA, one strand shown
T6 sequence: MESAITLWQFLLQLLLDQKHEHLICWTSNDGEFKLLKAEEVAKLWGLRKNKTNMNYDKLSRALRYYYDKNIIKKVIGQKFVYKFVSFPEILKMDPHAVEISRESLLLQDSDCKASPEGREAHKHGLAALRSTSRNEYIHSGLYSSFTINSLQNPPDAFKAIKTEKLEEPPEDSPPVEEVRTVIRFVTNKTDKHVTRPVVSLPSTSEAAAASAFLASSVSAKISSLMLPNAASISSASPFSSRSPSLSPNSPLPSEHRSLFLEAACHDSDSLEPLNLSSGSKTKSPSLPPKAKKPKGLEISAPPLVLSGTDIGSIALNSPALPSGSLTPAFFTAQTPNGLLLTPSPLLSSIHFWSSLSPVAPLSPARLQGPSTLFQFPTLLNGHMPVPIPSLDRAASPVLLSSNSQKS
Summary of the method: as §1

FEV = target: T7, FEV (Homo sapiens, UniProt Q99581 1-238); settings: protein: recombinant; tags: N-terminal GST; dsDNA, one strand shown
T7 sequence: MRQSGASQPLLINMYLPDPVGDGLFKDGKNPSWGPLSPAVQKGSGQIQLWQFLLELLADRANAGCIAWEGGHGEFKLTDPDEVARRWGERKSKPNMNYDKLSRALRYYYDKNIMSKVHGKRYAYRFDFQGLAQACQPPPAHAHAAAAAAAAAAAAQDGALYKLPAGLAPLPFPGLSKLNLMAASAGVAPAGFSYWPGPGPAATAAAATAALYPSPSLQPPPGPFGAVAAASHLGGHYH
Summary of the method: as §1

ETV5 = ETV5 (Homo sapiens, UniProt P41161 1-510); settings: protein: recombinant; tags: N-terminal GST; dsDNA, one strand shown
Summary of the method: as §1

HSF1 = HSF1 (Homo sapiens, UniProt Q00613 1-529); settings: protein: recombinant; tags: N-terminal GST; chain copies: 3; dsDNA, one strand shown
Summary of the method: as §1

SPIC = target: T8, SPIC (Homo sapiens, UniProt Q8N5J4 1-248); settings: protein: recombinant; tags: N-terminal GST; dsDNA, one strand shown
T8 sequence: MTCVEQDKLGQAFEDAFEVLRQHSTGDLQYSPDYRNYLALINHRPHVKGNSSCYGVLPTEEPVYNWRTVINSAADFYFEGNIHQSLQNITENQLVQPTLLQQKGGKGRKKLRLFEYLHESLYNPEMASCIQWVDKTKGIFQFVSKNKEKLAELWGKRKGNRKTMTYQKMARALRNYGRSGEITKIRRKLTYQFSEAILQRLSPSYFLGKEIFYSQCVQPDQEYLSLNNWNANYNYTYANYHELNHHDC
Summary of the method: as §1

ELF4 = ELF4 (Homo sapiens, UniProt Q99607 1-663); settings: protein: recombinant; tags: N-terminal GST; dsDNA, one strand shown
Summary of the method: as §1

ELK4 = target: T9, ELK4 (Homo sapiens, UniProt P28324-2 1-405); settings: protein: recombinant; tags: N-terminal GST; dsDNA, one strand shown
T9 sequence: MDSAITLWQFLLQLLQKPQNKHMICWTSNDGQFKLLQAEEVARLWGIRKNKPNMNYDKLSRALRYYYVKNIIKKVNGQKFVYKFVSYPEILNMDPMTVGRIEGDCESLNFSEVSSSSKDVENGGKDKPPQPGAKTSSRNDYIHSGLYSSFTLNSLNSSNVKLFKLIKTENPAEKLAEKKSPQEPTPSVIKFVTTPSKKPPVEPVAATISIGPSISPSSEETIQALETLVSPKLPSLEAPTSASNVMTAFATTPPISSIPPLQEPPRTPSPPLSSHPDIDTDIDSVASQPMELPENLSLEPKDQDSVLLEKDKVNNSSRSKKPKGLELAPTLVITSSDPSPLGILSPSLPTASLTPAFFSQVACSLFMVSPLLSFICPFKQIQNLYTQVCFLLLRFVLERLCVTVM
Summary of the method: as §1

ETV2 = target: T10, ETV2 (Homo sapiens, UniProt O00321 1-342); settings: protein: recombinant; tags: N-terminal GST; dsDNA, one strand shown
T10 sequence: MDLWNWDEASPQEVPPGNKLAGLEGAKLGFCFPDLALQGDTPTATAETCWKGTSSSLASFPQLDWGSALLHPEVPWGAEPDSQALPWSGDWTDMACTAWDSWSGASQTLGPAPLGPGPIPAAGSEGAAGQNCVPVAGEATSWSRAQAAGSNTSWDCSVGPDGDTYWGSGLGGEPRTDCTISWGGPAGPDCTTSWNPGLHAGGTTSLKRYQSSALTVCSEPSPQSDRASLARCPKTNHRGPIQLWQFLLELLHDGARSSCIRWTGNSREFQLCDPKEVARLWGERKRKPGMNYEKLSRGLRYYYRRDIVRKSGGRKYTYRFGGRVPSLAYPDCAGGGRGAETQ
Summary of the method: as §1

ELF3 = target: T11, ELF3 (Homo sapiens, UniProt P78545 1-371); settings: protein: recombinant; tags: N-terminal GST; dsDNA, one strand shown
T11 sequence: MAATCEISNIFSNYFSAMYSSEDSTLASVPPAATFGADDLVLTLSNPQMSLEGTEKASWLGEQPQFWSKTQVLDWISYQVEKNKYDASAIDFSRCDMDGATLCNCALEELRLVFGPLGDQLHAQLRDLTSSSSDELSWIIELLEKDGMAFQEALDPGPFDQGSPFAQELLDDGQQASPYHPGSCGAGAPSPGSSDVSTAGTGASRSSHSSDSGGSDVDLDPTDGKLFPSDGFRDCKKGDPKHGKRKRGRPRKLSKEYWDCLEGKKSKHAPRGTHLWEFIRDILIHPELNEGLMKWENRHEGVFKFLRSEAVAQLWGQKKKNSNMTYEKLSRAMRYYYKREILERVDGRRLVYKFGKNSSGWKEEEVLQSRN
Summary of the method: as §1

CRX = CRX (Homo sapiens, UniProt O43186 1-299); settings: protein: recombinant; tags: N-terminal GST; dsDNA, one strand shown
Summary of the method: as §1

ETV1 = ETV1 (Homo sapiens, UniProt P50549 1-477); settings: protein: recombinant; tags: N-terminal GST; dsDNA, one strand shown
Summary of the method: as §1

Chain of ETV5 (P41161 whole entry): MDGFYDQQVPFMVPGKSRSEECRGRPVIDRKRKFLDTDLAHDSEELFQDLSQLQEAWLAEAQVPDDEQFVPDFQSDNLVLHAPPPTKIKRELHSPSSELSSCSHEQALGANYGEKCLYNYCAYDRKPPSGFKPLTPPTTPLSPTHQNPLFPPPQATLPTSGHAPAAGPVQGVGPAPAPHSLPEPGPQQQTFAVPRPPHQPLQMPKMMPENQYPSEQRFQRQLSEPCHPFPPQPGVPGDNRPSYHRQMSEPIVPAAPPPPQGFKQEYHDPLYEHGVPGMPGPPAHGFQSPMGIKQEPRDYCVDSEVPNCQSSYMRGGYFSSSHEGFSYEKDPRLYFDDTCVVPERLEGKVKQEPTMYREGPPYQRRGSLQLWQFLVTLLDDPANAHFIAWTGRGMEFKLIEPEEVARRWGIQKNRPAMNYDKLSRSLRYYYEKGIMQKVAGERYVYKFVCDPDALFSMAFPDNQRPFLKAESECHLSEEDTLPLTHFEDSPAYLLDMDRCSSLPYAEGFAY
Chain of ELF4 (Q99607 whole entry): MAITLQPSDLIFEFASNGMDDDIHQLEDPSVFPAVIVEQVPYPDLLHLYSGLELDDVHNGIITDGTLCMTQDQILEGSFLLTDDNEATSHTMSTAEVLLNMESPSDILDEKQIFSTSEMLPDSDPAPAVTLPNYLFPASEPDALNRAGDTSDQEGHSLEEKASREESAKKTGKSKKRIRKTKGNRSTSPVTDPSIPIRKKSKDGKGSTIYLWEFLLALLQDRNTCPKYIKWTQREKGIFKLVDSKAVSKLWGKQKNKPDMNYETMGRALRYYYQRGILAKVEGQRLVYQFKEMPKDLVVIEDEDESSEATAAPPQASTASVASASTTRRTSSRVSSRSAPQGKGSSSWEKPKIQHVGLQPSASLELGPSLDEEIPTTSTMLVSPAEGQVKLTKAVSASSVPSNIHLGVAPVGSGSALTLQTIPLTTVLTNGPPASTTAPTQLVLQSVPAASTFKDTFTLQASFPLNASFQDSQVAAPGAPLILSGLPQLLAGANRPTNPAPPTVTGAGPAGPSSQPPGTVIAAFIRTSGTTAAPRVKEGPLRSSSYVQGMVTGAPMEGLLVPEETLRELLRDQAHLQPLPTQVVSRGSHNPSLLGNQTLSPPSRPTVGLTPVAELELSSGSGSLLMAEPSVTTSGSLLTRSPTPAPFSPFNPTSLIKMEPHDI
Chain of ETV1 (P50549 whole entry): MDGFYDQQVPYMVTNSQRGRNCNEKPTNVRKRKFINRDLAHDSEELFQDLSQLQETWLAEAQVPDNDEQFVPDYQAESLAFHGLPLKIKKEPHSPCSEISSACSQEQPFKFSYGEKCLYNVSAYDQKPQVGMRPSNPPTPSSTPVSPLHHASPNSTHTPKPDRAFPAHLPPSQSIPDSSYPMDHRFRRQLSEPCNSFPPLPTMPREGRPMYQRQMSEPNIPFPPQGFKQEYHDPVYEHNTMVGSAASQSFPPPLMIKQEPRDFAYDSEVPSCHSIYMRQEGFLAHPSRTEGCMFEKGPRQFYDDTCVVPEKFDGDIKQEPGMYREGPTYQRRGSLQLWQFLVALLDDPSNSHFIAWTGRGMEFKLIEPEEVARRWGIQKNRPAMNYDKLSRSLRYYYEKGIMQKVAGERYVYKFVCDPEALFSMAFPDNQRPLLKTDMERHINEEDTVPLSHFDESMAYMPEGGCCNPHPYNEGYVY
Chain of CRX (O43186 whole entry): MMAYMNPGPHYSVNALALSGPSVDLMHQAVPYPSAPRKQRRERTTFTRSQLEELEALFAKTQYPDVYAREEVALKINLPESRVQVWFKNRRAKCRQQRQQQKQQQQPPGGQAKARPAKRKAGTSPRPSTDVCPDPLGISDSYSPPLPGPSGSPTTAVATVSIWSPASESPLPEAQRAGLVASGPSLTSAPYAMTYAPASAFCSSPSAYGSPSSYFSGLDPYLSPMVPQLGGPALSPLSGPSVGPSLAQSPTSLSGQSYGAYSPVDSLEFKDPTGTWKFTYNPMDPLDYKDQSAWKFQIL
Chain of HSF1 (Q00613 whole entry): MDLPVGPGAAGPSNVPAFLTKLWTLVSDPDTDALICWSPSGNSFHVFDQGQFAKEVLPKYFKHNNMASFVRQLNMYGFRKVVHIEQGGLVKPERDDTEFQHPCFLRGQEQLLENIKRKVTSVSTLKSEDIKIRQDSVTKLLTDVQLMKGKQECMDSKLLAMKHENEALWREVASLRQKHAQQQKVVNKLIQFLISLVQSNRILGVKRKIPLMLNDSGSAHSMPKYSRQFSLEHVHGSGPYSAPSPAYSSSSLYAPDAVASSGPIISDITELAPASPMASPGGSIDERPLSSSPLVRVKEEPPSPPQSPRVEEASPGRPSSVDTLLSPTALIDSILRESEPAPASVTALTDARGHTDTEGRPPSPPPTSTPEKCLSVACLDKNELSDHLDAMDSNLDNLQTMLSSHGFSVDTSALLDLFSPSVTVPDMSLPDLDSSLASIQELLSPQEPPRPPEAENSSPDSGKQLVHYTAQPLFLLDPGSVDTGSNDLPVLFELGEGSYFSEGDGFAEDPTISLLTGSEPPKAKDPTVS
Chain of SPIB (Q01892 whole entry): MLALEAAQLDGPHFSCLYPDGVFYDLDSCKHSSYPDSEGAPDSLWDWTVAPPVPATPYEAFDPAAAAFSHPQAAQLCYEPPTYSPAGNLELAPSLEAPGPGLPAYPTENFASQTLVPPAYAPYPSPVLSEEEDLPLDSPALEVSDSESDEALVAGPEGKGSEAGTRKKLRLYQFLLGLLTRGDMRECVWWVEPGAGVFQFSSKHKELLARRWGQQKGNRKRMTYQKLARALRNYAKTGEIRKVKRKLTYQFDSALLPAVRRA
Chain of ELF1 (P32519 whole entry): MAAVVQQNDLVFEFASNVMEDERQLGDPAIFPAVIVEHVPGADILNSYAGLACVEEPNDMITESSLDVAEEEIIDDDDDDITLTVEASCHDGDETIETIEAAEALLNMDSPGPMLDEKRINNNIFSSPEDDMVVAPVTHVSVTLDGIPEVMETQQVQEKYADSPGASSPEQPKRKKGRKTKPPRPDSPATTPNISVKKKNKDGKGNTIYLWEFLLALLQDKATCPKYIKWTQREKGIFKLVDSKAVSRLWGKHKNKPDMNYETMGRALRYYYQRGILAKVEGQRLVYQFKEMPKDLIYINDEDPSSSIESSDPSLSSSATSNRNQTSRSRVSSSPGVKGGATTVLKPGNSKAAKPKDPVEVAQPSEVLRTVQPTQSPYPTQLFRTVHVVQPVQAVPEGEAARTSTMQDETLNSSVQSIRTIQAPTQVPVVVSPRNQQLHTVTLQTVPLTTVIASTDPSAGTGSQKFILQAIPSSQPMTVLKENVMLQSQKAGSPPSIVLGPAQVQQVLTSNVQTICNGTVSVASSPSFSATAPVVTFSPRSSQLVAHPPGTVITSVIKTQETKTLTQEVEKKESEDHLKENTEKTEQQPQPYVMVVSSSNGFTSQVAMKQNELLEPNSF

## GCCTTA
FLI1
  binding signal: 1.15 fold enrichment (6-mer frequency, TF over GST control)
ELK1
  binding signal: 1.21 fold enrichment (6-mer frequency, TF over GST control)
GABPA
  binding signal: 1.26 fold enrichment (6-mer frequency, TF over GST control)
ERG
  binding signal: 1.21 fold enrichment (6-mer frequency, TF over GST control)
ELF1
  binding signal: 1.17 fold enrichment (6-mer frequency, TF over GST control)
EHF
  binding signal: 1.11 fold enrichment (6-mer frequency, TF over GST control)
SPI1
  binding signal: 1.13 fold enrichment (6-mer frequency, TF over GST control)
SPIB
  binding signal: 1.27 fold enrichment (6-mer frequency, TF over GST control)
ELK3
  binding signal: 1.15 fold enrichment (6-mer frequency, TF over GST control)
FEV
  binding signal: 1.11 fold enrichment (6-mer frequency, TF over GST control)
ETV5
  binding signal: 1.13 fold enrichment (6-mer frequency, TF over GST control)
HSF1
  binding signal: 1.3 fold enrichment (6-mer frequency, TF over GST control)
SPIC
  binding signal: 1.07 fold enrichment (6-mer frequency, TF over GST control)
ELF4
  binding signal: 1.3 fold enrichment (6-mer frequency, TF over GST control)
ELK4
  binding signal: 1.1 fold enrichment (6-mer frequency, TF over GST control)
ETV2
  binding signal: 1.1 fold enrichment (6-mer frequency, TF over GST control)
ELF3
  binding signal: 1.24 fold enrichment (6-mer frequency, TF over GST control)
CRX
  binding signal: 1.64 fold enrichment (6-mer frequency, TF over GST control)
ETV1
  binding signal: 1.14 fold enrichment (6-mer frequency, TF over GST control)
